Source: PubChem BioAssay (EPA / NIEHS)
Calls of active or inactive are those of the source. How the source made its calls: active means hit-call score of the fitted dose curve at least 0.9, where 1 is the maximum; inactive means score below 0.9.

tested on: not listed separately; test: ATG_M_19_CIS: Attagene CIS-FACTORIAL HepG2 Assay for M19 Transcription Factor (Internal Marker) (AID 2282939); details: HepG2 Attagene CIS-FACTORIAL M19 internal marker reporter; actives raise or lower the signal
Outline: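 Signals come from fluorescence of labelled reporter-specific PCR fragments resolved by capillary electrophoresis, following 24 h treatment of HepG2 cells transfected with cis-promoter reporter units; activity was fitted in both directions relative to DMSO.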

Structure (SMILES)	outcome
CN(C)CCC(c1ccc(Cl)cc1)c1ccccn1 (centres undefined)	inactive
CN(C)CCCN1c2ccccc2CCc2ccc(Cl)cc21	inactive
CC/C=C\CC1=C(C)CCC1=O	inactive
C[C@H]1C[C@H]2[C@@H]3CCC4=CC(=O)C=C[C@]4(C)[C@@]3(F)[C@@H](O)C[C@]2(C)[C@@]1(O)C(=O)CO	inactive
COC(OC)C(C)c1ccccc1 (centres undefined)	inactive
F[B-](F)(F)F	inactive
COCCCN	inactive
CC1=CCCC(C)(C)C12CCC(C)O2 (centres undefined)	inactive
CC(=O)c1nccs1	inactive
COc1ccccc1OCC(O)CO (centres undefined)	inactive
OCCN(CCO)c1cccc(Cl)c1	inactive
O=C(O)c1nc(Cl)c(Cl)c(Cl)c1Cl	inactive
CC=CC(=O)O	inactive

tested on: not listed separately; test: ATG_ERE_CIS: Attagene CIS-FACTORIAL HepG2 Assay for Estrogen Response Element (ERE) (AID 2282940); details: HepG2 ERE cis-reporter, Attagene RNA transcript; actives raise or lower the signal
Outline: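 Fluorescence of capillary-separated, FAM-labelled reporter cDNA fragments indicates reporter mRNA levels in HepG2 cells exposed to chemicals for 24 h. Transient transfection with cis-regulated units; data fitted in both directions against DMSO.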

Structure (SMILES)	outcome	AC50
CCCc1c(OCCCCc2nn[nH]n2)ccc(C(C)=O)c1O	inactive	–
c1cc(N(CC2CO2)CC2CO2)ccc1Cc1ccc(N(CC2CO2)CC2CO2)cc1 (centres undefined)	inactive	–
O=[N+]([O-])c1ccc2nc[nH]c2c1	inactive	–
CC(C)CC(=O)O	inactive	–
CCCOCCC	inactive	–
COC(OC)C(C)c1ccccc1 (centres undefined)	inactive	–
COCCCN	inactive	–
CC(=O)c1nccs1	–	4.94 µM (active)

tested on: not listed separately; test: ATG_Ets_CIS: Attagene CIS-FACTORIAL HepG2 Assay for human Erythroblast Transformation Specific (ETS) (AID 2282941); details: HepG2 ETS cis-reporter transcription, actives raise or lower the signal
Outline: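 Endogenous transcription factor activity read as reporter mRNA via RT-PCR and capillary electrophoresis, with gain or loss fitted bidirectionally against DMSO. Human HepG2 liver cells, transiently transfected CIS reporter constructs, 24 h exposure.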

Structure (SMILES)	outcome
CC1(C)S[C@@H]2[C@H](NC(=O)[C@H](N)c3ccccc3)C(=O)N2[C@H]1C(=O)O	inactive
CCCc1c(OCCCCc2nn[nH]n2)ccc(C(C)=O)c1O	inactive
Clc1ccccn1	inactive
c1cc(N(CC2CO2)CC2CO2)ccc1Cc1ccc(N(CC2CO2)CC2CO2)cc1 (centres undefined)	inactive
CCCCCCCCCCC1CO1 (centres undefined)	inactive
NCc1ccccc1	inactive
CCCCn1cc[n+](C)c1	inactive
CC(C)CC(=O)O	inactive
C[Si](C)(C)O[Si](C)(C)O[Si](C)(C)C	inactive
Cc1cc(O)cc(C)c1Cl	inactive
CC(C)n1c(/C=C/[C@@H](O)C[C@@H](O)CC(=O)O)c(-c2ccc(F)cc2)c2ccccc21	inactive
CC(O)(P(=O)(O)O)P(=O)(O)O	inactive
Cc1ccccc1S(N)(=O)=O	inactive
C=C(C)C(=O)OCC1CCCO1 (centres undefined)	inactive
OCCOCCOCCOCCOCCO	inactive
C1=CCC=C1	inactive
CC(C)CC(=O)CC(C)CC(C)C (centres undefined)	inactive
CN(C)CCC(c1ccc(Cl)cc1)c1ccccn1 (centres undefined)	inactive
CN(C)CCCN1c2ccccc2CCc2ccc(Cl)cc21	inactive
COC(OC)C(C)c1ccccc1 (centres undefined)	inactive
COCCCN	inactive
CC1=CCCC(C)(C)C12CCC(C)O2 (centres undefined)	inactive
CC(=O)c1nccs1	inactive
COc1ccccc1OCC(O)CO (centres undefined)	inactive
CC=CC(=O)O	inactive

target: Hepatocyte nuclear factor 3-beta (Homo sapiens) (UniProt Q9Y261); test: ATG_FoxA2_CIS: Attagene CIS-FACTORIAL HepG2 Assay for human Forkhead box A2 (FOXA2) (AID 2282942); details: HepG2 cis-reporter transcription factor activity, 24 h; actives raise or lower the signal
Outline: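 Cells: HepG2, transient multiplex reporter transfection. Exposure 24 h. Detection: reporter-specific RT-PCR, fluorescent labelling, restriction digest, capillary electrophoresis. Analysis: bidirectional curve fit, DMSO as negative control.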

Hepatocyte nuclear factor 3-beta (Homo sapiens), sequence (Q9Y261 whole entry, looked up): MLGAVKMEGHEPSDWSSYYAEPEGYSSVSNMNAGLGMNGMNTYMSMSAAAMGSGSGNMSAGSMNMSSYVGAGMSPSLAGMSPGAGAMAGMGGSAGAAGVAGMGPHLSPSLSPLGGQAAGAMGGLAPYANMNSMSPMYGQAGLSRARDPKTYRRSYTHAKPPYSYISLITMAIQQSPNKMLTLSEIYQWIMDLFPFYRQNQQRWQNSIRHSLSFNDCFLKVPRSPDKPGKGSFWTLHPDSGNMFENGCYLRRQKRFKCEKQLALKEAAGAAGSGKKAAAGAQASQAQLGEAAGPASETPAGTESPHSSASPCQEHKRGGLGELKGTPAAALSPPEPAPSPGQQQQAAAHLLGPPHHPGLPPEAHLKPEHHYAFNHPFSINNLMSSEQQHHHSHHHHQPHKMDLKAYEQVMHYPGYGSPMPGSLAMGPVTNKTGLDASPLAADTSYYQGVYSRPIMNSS

Structure (SMILES)	outcome
CC1(C)S[C@@H]2[C@H](NC(=O)[C@H](N)c3ccccc3)C(=O)N2[C@H]1C(=O)O	inactive
CCC(C)(CCC(C)C)C(=O)O (centres undefined)	inactive
Cc1cc(C)c(S(=O)(=O)O)cc1N=Nc1cc(S(=O)(=O)O)c2ccccc2c1O	inactive
CCCc1c(OCCCCc2nn[nH]n2)ccc(C(C)=O)c1O	inactive
Clc1ccccn1	inactive
c1cc(N(CC2CO2)CC2CO2)ccc1Cc1ccc(N(CC2CO2)CC2CO2)cc1 (centres undefined)	inactive
CCCCCCOC(=O)CCCCCCCC(=O)OCCCCCC	inactive
CC1=NN(c2cc(Cl)c(S(=O)(=O)O)cc2Cl)C(=O)C1N=Nc1ccc(S(=O)(=O)O)cc1 (centres undefined)	inactive
O=C(O)Cc1c[nH]c2ccccc12	inactive
CCCCCCCCCCC1CO1 (centres undefined)	inactive
NCc1ccccc1	inactive
O=[N+]([O-])c1ccc2nc[nH]c2c1	inactive
CCCCn1cc[n+](C)c1	inactive
CC(C)CC(=O)O	inactive
C[Si](C)(C)O[Si](C)(C)O[Si](C)(C)C	inactive
Cc1cc(O)cc(C)c1Cl	inactive
CC(C)n1c(/C=C/[C@@H](O)C[C@@H](O)CC(=O)O)c(-c2ccc(F)cc2)c2ccccc21	inactive
CC1=C(CC=O)C(C)(C)CCC1	inactive
CC(O)(P(=O)(O)O)P(=O)(O)O	inactive

Structure (SMILES)	outcome
Cc1cccnc1	inactive
Cc1ccccc1S(N)(=O)=O	inactive
C=C(C)C(=O)OCC1CCCO1 (centres undefined)	inactive
OCCOCCOCCOCCOCCO	inactive
C1=CCC=C1	inactive
CC(C)CC(=O)CC(C)CC(C)C (centres undefined)	inactive
CCCOCCC	inactive
CN(C)CCCN1c2ccccc2CCc2ccc(Cl)cc21	inactive
CC/C=C\CC1=C(C)CCC1=O	inactive
C[C@H]1C[C@H]2[C@@H]3CCC4=CC(=O)C=C[C@]4(C)[C@@]3(F)[C@@H](O)C[C@]2(C)[C@@]1(O)C(=O)CO	inactive
COC(OC)C(C)c1ccccc1 (centres undefined)	inactive
F[B-](F)(F)F	inactive
COCCCN	inactive
CC1=CCCC(C)(C)C12CCC(C)O2 (centres undefined)	inactive
CC(=O)c1nccs1	inactive
COc1ccccc1OCC(O)CO (centres undefined)	inactive
OCCN(CCO)c1cccc(Cl)c1	inactive
O=C(O)c1nc(Cl)c(Cl)c(Cl)c1Cl	inactive
CC=CC(=O)O	inactive
